Results filed as inconclusive are left out. A number with no mark means an inactive call. Calls follow the shape of the dose curve; as a rule, active = well fitted inhibition curve with a large enough effect; inconclusive = small, poorly fitted or top-dose-only effect; inactive = flat fitted curve, though single readings scatter.
Target: Calcium and integrin-binding protein 1 (Homo sapiens) (UniProt Q99828)
Test: Primary qHTS for Identification of Calcium Integrin Binding Protein 1 (CIB1) Competitor (AID 1508620);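 also: GST tagged CIB1 binding a fluorescein labelled alphaIIb integrin peptide tracer; top concentration of the series differs between compounds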
Settings: CIB1-GST / FITC-alphaIIb peptide fluorescence polarization; series mostly up to 114 µM; activity change, negative = inhibition: at the top concentration
How it was run: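 Fluorescence polarization competition: CIB1-GST (1 uM final) preincubated with compound 15 min at room temperature, then FITC-labeled alphaIIb peptide (100 nM final) added for another 15 min. Polarization read at Ex 480/Em 540.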
% is scaled to controls: 0 for no effect and ±100 for the full control effect.

Sequence of Calcium and integrin-binding protein 1 (Homo sapiens) (Q99828 whole entry, looked up): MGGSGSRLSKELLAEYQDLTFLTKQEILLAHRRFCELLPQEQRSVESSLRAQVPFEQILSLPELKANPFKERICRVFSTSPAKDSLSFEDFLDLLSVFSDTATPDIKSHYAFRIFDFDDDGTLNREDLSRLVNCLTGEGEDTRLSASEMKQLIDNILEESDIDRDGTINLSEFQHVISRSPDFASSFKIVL

| Structure (SMILES) | activity change, negative = inhibition |
| --- | --- |
| CC(C)C(=O)OC[C@H]1O[C@H](O[C@H]2O[C@H](CO)[C@@H](O)[C@H](O)[C@H]2O)[C@H](O)[C@@H](O)[C@@H]1O | 0.761% [at 57.7 µM] |
| CC1CCC2(C(=O)O)CCC3(C)C(=CCC4C5(C)CCC(OC(=O)/C=C/c6ccccc6)C(C)(C)C5CCC43C)C2C1C (stereo not drawn) | 0.715% [at 30.2 µM] |
| C=CC(=O)Nc1cccc(CN2C(=O)N(c3c(Cl)c(OC)cc(OC)c3Cl)Cc3cnc(NCCCCN(CC)CC)nc32)c1 | 0.933% |
| CC(C)=CCC[C@](C)(O[C@@H]1O[C@H](CO)[C@@H](O)[C@H](O)[C@H]1O)[C@H]1CC[C@]2(C)[C@@H]1[C@H](O)CC1[C@@]3(C)CC[C@H](O)C(C)(C)C3[C@@H](O[C@@H]3O[C@H](CO)[C@@H](O)[C@H](O)[C@H]3O[C@@H]3OC[C@@H](O)[C@H](O)[C@H]3O)C[C@]12C (stereo partly drawn) | 4.73% [at 30.2 µM] |
| O=[N+]([O-])c1cn2c(n1)OCC(OCc1ccc(OC(F)(F)F)cc1)C2 (stereo not drawn) | -1.88% |
| Cc1ccccc1C#Cc1ccc(CCC(=O)O)cc1 | -4.67% |
| COC1CC(OC2CCC3(C)C(=CCC4C3C(OC(C)=O)C(OC(=O)/C=C/c3ccccc3)C3(C)C(C(C)O)CCC43O)C2)OC(C)C1OC1CC(OC)C(OC2OC(C)C(OC3OC(CO)C(O)C(O)C3O)C(OC)C2O)C(C)O1 (stereo not drawn) | -8.58% [at 12.4 µM] |
| C=CC1(C)CC(OC(=O)/C(C)=C\COC(C)=O)C(C(=C)C(=O)O)C(O)C1C(=C)CO (stereo not drawn) | -12% [at 57.7 µM] |
| CC1=C2C3OC(=O)C(C)C3(O)CCC2(C)CCC1O (stereo not drawn) | -9.08% |
| CC1(C)CC[C@]2(CO[C@@H]3O[C@H](CO)[C@@H](O)[C@H](O)[C@H]3O)[C@@H](O)C[C@]3(C)C(=CCC4[C@@]5(C)CC[C@H](O[C@@H]6O[C@H](CO[C@@H]7O[C@H](CO[C@@H]8OC[C@@H](O)[C@H](O)[C@H]8O)[C@@H](O)[C@H](O)[C@H]7O)[C@@H](O)[C@H](O)[C@H]6O)C(C)(C)C5CC[C@]43C)[C@@H]2C1 (stereo partly drawn) | -5.87% [at 30.2 µM] |
| CC12CCC(C(OC3OC(COC4OCC(O)(CO)C4O)C(O)C(O)C3O)C1)C(C)(C)O2 (stereo not drawn) | -0.287% [at 57.7 µM] |
| COc1ccc(-c2nc(-c3ccc(-c4cccc(Cl)c4)o3)[nH]c2-c2ccc(OC)cc2)cc1 | 0.901% |
| CCOc1cc(N2CCC(O)CC2)ccc1Nc1ncc2c(n1)N(C1CCCC1)CCC(=O)N2C | -0.402% |
| CC1(C)CC[C@]2(C(=O)O[C@@H]3O[C@H](CO)[C@@H](O)[C@H](O)[C@H]3O)CC[C@]3(C)C(=CCC4[C@@]5(C)CC[C@H](O[C@@H]6O[C@H](C(=O)O)[C@@H](O)[C@H](O)[C@H]6O)C(C)(C)C5CC[C@]43C)C2C1 (stereo partly drawn) | -4.16% [at 30.2 µM] |
| C[C@@H]1CC[C@]2(C(=O)O)CC[C@]3(C)C(=CCC4[C@@]5(C)CC[C@H](O)C(C)(C)C5C(O)C[C@]43C)[C@@H]2[C@]1(C)O (stereo partly drawn) | 2.25% [at 57.7 µM] |
| COc1ccc(/C=C/C(=O)O[C@@H]2[C@@H](O)[C@H](C)O[C@@H](O[C@H]3[C@@H]4C=CO[C@@H](O[C@H]5O[C@@H](CO)[C@H](O)[C@@H](O)[C@@H]5O)[C@@H]4[C@@]4(CO)O[C@@H]34)[C@@H]2OC(C)=O)cc1 | 3.98% [at 30.2 µM] |
| C[C@@H]1O[C@@H](O[C@H]2[C@H](O)[C@@H](C(=O)O)O[C@@H](O[C@H]3CC[C@@]4(C)C(CC[C@]5(C)C4CC=C4C6CC(C)(C)CC[C@]6(C(=O)O)CC[C@]45C)C3(C)C)[C@@H]2O[C@@H]2OC[C@@H](O)[C@H](O)[C@H]2O)[C@H](O)[C@H](O)[C@H]1O (stereo partly drawn) | 0.901% [at 30.2 µM] |
| CC(C)=CCC[C@](C)(O)[C@H]1CC[C@]2(C)[C@@H]1[C@H](O)CC1[C@@]3(C)CC[C@H](O)C(C)(C)C3[C@@H](O[C@@H]3O[C@H](CO)[C@@H](O)[C@H](O)[C@H]3O[C@@H]3OC[C@@H](O)[C@H](O)[C@H]3O)C[C@]12C (stereo partly drawn) | -1.67% [at 30.2 µM] |
| COc1ccc(C2=N[C@@H](c3ccc(Cl)cc3)[C@@H](c3ccc(Cl)cc3)N2C(=O)N2CCNC(=O)C2)c(OC(C)C)c1 | -10.8% |
| CC1=CC(=O)CC(C)(C)[C@@]1(O)CC[C@@H](C)O[C@@H]1O[C@H](CO)[C@@H](O)[C@H](O)[C@H]1O | 1.81% [at 57.7 µM] |
| CC(=O)C1=C(C)N(c2cccc(C(F)(F)F)c2)C(=O)N[C@H]1c1ccc(C#N)nc1 | 2.41% [at 30.2 µM] |
| C=C1CCC2C(C)(C(=O)O)CCCC2(C)C1CCC(C)CC(=O)O (stereo not drawn) | -7.2% [at 57.7 µM] |
| CCOc1cc(CC(=O)NC(CC(C)C)c2ccccc2N2CCCCC2)ccc1C(=O)O (stereo not drawn) | 2.52% |

Reference: PubChem BioAssay (NCATS)
